# Source: PubChem BioAssay (several laboratories)
# Beta cell apopt: beta cell apoptosis inhibition | INS-1E cytokine-induced death, ATP luminescence, 48 h; percent of positive-control rescue, neutral wells zero | 300,000 compounds, 0.8% hits | protection from apoptosis, % (concentration not given with the values);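 active = Every replicate reaches about 75%, or at least half do and their mean reaches it too, limit read from the data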;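 note: 0% = cytokine-treated negative control wells and 100% = positive control rescue; higher means more ATP so stronger rescue from cytokine killing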
# SKKanGAS inh: inhibitors of SKKanGAS S. pyogenes growth in kanamycin (SK-promoter or general growth effect); BacTiter-Glo, 6 h; AID 1662; 300,000 compounds, 1.3% hits; inhibition, % at 7.5 µM;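 active = mean replicate score, as percent of positive control median, at least 50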;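 note: strain carries kanamycin resistance gene driven by streptokinase promoter and grows in 40 µg/ml kanamycin; loss of luminescence reflects streptokinase promoter inhibition or plain growth inhibition; 0% = median of DMSO wells and 100% = positive control at its reference dose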
# MPTP inh: permeability transition pore inhibition | inhibition, % at 10 µM | 360,000 compounds, 1.4% hits | isolated mouse mitochondria, Ca2+ swelling absorbance, 30 min | AID 602449;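 active = inhibition of 50% or more, scaled per plate between neutral and stimulator controls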;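 note: 0% = DMSO wells given calcium and 100% = 1 mM EGTA wells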
# Mdm2-MdmX inh: disrupts the human Mdm2-MdmX interaction. O15151+Q00987. SaOS-2 split-luciferase Mdm2/MdmX complementation, luminescence. inhibition, % at 8 µM. 330,000 compounds, 3% hits;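 active = inhibition of at least 50% at 8 µM in the primary screen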
# CSC inhib: blocks cancer stem cells. cancer stem cell-like cells viability, luminescence. inhibition, % at 7.5 µM. 300,000 compounds, 1.1% hits. AID 2717; in the data active = inhibition above about 75%; tested in HMLE shEcad cells
# Calb FLC: C. albicans growth modulation with fluconazole; C. albicans CaCi-2 (fluconazole-resistant clinical isolate) + fluconazole, Alamar Blue growth, 48 h; AID 1979; 300,000 compounds, 0.57% hits; growth inhibition, % (test concentration not listed);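 active = growth inhibition above about 58% in most replicates, limit read from the data, passing the limit was not always enough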;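 note: all wells also contain fluconazole at 8 µg/ml as a sub-toxic cotreatment; 0% = median of DMSO wells and 100% = median of geldanamycin control wells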
# An asterisk follows results filed as active; ? = inconclusive; · = no result given. The list is not random: actives were taken first. Their share in the collection is about 5.4%.
SMILES,Beta cell apopt,SKKanGAS inh,MPTP inh,Mdm2-MdmX inh,CSC inhib,Calb FLC
CN1CCN(C(c2ccccc2)c2ccccc2)CC1,0,·,-1,15,-3,·
COc1cc(/C=C(\C#N)c2nc3ccccc3s2)cc([N+](=O)[O-])c1O,·,23,36,9,·,88*
Cc1ccc2nc(-c3ccc(NS(=O)(=O)c4ccc(F)cc4)cc3)sc2c1,4,76*,25,-127,·,41
COc1cccc(C(=O)Nc2cc(C)on2)c1,·,·,-1,·,·,·
O=C(Nc1cnn(C23CC4CC(CC(C4)C2)C3)c1)c1cc(-c2ccccc2)on1,14,14,11,-13,81*,20
COc1ccc(-n2c(SCC(=O)Nc3ccccc3)nc(O)cc2=O)cc1,-1,50*,0,3,-7,-5
N#CC(C(=O)C12CC3CC(CC(C3)C1)C2)c1nc2ccccc2[nH]1 (configuration not stated),13,80*,4,33,44,-10
COc1ccc(C(=O)/C=C/c2ccc(OCc3ccccc3)cc2)cc1CSCC(=O)O,3,36,3,5,79*,-9
Cc1ccc(NNC(=O)c2ccno2)cc1C,6,7,1,24,67,93*
COc1ccc(CN(C)C(=O)c2ccc(OCC(=O)N3CCOCC3)c(OC)c2)cc1,0,·,-1,11,·,·
CCOc1cccc(CN2CCCC(C(=O)Nc3cccc(-n4cccn4)c3)C2)c1 (configuration not stated),-1,-6,1,25,7,4
CCOC(=O)c1c2c(n(-c3ccc(OC)cc3)c1C)C(=O)C(=O)c1ccccc1-2,·,·,2,·,·,·
O=C(COS(=O)c1ccccc1)Nc1cc(Cl)ccc1N1CCOCC1 (configuration not stated),1,-3,3,16,-1,64*
Cc1c(/C=N/NC(=O)c2ccc(O)cc2)c2ccccn2c1C(=O)c1ccc(F)cc1,6,52*,-1,46,30,-1
CC(/C=C/C=C/c1ccccc1)=N/NC(=O)c1ccc2c(c1)OCCO2,-5,61*,4,32,12,-8
COc1ccc(/C=C/C(=O)c2ccc(O)cc2)cc1COc1ccc(F)cc1,8,14,17,46,97*,19
O=C1C(Cl)=C(Nc2ccc3cn[nH]c3c2)C(=O)c2ccccc21,110*,73*,4,·,109*,4
Clc1ccc(-c2ccc(/C=N/Nc3cc(N4CCOCC4)nc(N4CCOCC4)n3)o2)cc1,7,76*,1,43,93*,23
CC(C(=O)Nc1ccc(C#N)cc1)N(C)CC(=O)Nc1ccccc1Br (configuration not stated),6,-5,0,15,12,25
CC(C)(C)c1ccc(/C=C/C(=O)c2ccc(NC3=NCCCS3)cc2)cc1,45,·,10,18,99*,·
COc1ccc(C2=CC(=O)OC3(CCCC3)O2)cc1,·,-2,1,12,2,-5
COC(=O)c1c(NC(=O)Cc2cccs2)sc2c1CCC(C)C2 (configuration not stated),0,9,0,-9,80*,-8
CC(C)Cn1c2nc3ccccc3nc2c2c(=O)n(CCN3CCOCC3)cnc21,5,12,-1,-5,-5,-3
Nc1nc(CN2CCN(c3ccc(F)cc3)CC2)nc(N2CCCc3ccccc32)n1,6,84*,-1,14,-9,7
COc1ccc(C(=O)N2CCN(C(C)=O)CC2)cc1S(=O)(=O)NCc1ccc(Cl)cc1,-17,5,-3,16,-6,0
CN(C)CCNC(=O)CCCNC(=O)Cn1cnc2sc3c(c2c1=O)CCCC3,-4,4,-2,-26,-4,?
Cc1cc(S(=O)(=O)N2CCOCC2)ccc1F,-3,-2,1,10,1,-21
COc1ccc(/C=N/N(C)C2=NS(=O)(=O)c3ccccc32)cc1,2,-4,1,3,-3,-1
CCc1ccc2[nH]c(O)c(N=Nc3nc(-c4ccccc4)cs3)c2c1,22,53*,7,20,45,7
OC(c1ccc(F)c(F)c1)c1nc(-c2cccs2)cs1 (configuration not stated),·,·,1,·,·,·
